Where “and” joins values, the source holds several entries; their conditions need not be identical. Identical values can stand only once. Results filed as inconclusive are left out. Calls of active or inactive are those of the source. The call rests on the fitted dose curve; in most records, active means well fitted curve in the direction sought with a large enough effect; inconclusive means small, poorly fitted or top-dose-only effect, or another doubt; inactive means no such curve, though single readings can be large; an effect the other way counts as inactive or inconclusive.
Columns and labels:
HEK293 = assay: Cytotoxic Profiling of Annotated Libraries Using Quantitative High-Throughput Screening (AID 1296008); conditions: Five cell lines viability, CellTiter-Glo ATP luminescence, 48-72 h; max response: hits give low values; further: nearly all actives have a fitted effect of over 60% in size; further: potency means the concentration at half of the fitted maximal effect
Procedure, shortened: (§1)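 Cells exposed to compounds for 48 or 72 hr at 37 degrees Celsius. Viability read as ATP-coupled luminescence with CellTiter-Glo after 10 min at room temperature.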

HaCat [1] = assay: as above; conditions: Five cell lines viability, CellTiter-Glo ATP luminescence, 48-72 h; max response: hits give low values
Procedure, shortened: as §1

KB-3-1 = assay: as above; conditions: Five cell lines viability, CellTiter-Glo ATP luminescence, 48-72 h; max response: hits give low values
Procedure, shortened: as §1

NIH3T3 [2] = assay: as above; conditions: Five cell lines viability, CellTiter-Glo ATP luminescence, 48-72 h; max response: hits give low values
Procedure, shortened: as §1

HACAT [3] = assay: qHTS assay to identify novel small-molecules to repurpose for Merkel cell carcinoma treatment (AID 1296009); conditions: MCC and control cell lines, CellTiter-Glo viability, 72 h; further: nearly all actives have a fitted effect of over 60% in size; further: potency means the concentration at half of the fitted maximal effect
Procedure, shortened: (§2)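 Cells were incubated with compound for 72 hr at 37 degree celsius before CellTiter-Glo addition. Luminescence was normalized with no-cell wells as full cytotoxicity and DMSO as baseline.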

MCC-13 = assay: as above; conditions: MCC and control cell lines, CellTiter-Glo viability, 72 h; series mostly up to 46 µM
Procedure, shortened: as §2

MKL-1 = assay: as above; conditions: MCC and control cell lines, CellTiter-Glo viability, 72 h; series mostly up to 46 µM
Procedure, shortened: as §2

MKL-2 = assay: as above; conditions: MCC and control cell lines, CellTiter-Glo viability, 72 h; series mostly up to 46 µM
Procedure, shortened: as §2

UISO = assay: as above; conditions: MCC and control cell lines, CellTiter-Glo viability, 72 h; series mostly up to 46 µM
Procedure, shortened: as §2

WaGa = assay: as above; conditions: MCC and control cell lines, CellTiter-Glo viability, 72 h; series mostly up to 46 µM
Procedure, shortened: as §2

C33A = assay: Primary qHTS to identify gynecologic anti-cancer compounds using libraries of approved drugs and bioactive compounds (AID 1345084); conditions: Gynecologic cancer cell panel viability, ATPlite luminescence, 48 h; series mostly up to 57.5 µM; further: nearly all actives have a fitted effect of over 55% in size
Procedure, shortened: (§3)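 In this quantitative HTS, cell killing is estimated from loss of ATP-dependent luciferase light. Cells see five compound concentrations over a 48 h exposure.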

CAOV3 = assay: as above; conditions: Gynecologic cancer cell panel viability, ATPlite luminescence, 48 h; series mostly up to 57.5 µM
Procedure, shortened: as §3

CASKI = assay: as above; conditions: Gynecologic cancer cell panel viability, ATPlite luminescence, 48 h; series mostly up to 57.5 µM
Procedure, shortened: as §3

Es-2 = assay: as above; conditions: Gynecologic cancer cell panel viability, ATPlite luminescence, 48 h; series mostly up to 57.5 µM
Procedure, shortened: as §3

HeLa = assay: as above; conditions: Gynecologic cancer cell panel viability, ATPlite luminescence, 48 h; series mostly up to 57.5 µM
Procedure, shortened: as §3

JEG-3 = assay: as above; conditions: Gynecologic cancer cell panel viability, ATPlite luminescence, 48 h; series mostly up to 57.5 µM
Procedure, shortened: as §3

HEK293T [4] = assay: qHTS assay to identify novel small-molecules to repurpose for Merkel cell carcinoma treatment (AID 1296009); conditions: MCC and control cell lines, CellTiter-Glo viability, 72 h; at 44.8 µM (top of the series); further: nearly all actives have a fitted effect of over 60% in size; further: potency means the concentration at half of the fitted maximal effect
Procedure, shortened: as §2

MCC-26 = assay: as above; conditions: MCC and control cell lines, CellTiter-Glo viability, 72 h; series mostly up to 46 µM
Procedure, shortened: as §2

NIH3T3 [5] = assay: as above; conditions: MCC and control cell lines, CellTiter-Glo viability, 72 h; at 44.8 µM (top of the series) unless noted
Procedure, shortened: as §2

Hek293T [6] = assay: Primary qHTS to identify gynecologic anti-cancer compounds using libraries of approved drugs and bioactive compounds (AID 1345084); conditions: Gynecologic cancer cell panel viability, ATPlite luminescence, 48 h, control line for the selectivity index; series mostly up to 57.5 µM; further: nearly all actives have a fitted effect of over 55% in size
Procedure, shortened: as §3

[7] = at 44.8 µM (top of the series) unless noted
On the % scale 0 is the no-effect control and ±100 the full control effect.

O=c1[nH]cnc2[nH]ncc12
inactive: max response (HEK293) -10.4% | max response (HaCat [1]) 0.897% | outcome (HaCat [1]) | max response (KB-3-1) 2.11% and 5.17% | max response (NIH3T3 [2]) 4.86% and -3.07% | outcome (HACAT [3]; [7]) | Potency (MCC-13) | Potency (MKL-1) | Potency (MKL-2) | Potency (UISO) | Potency (WaGa) | Potency (C33A) | Potency (CAOV3) | Potency (CASKI) | Potency (Es-2) | Potency (HeLa) | Potency (JEG-3)

COc1ccc(-c2oc3cc(OC)ccc3c2C(=O)c2ccc(C#N)cc2)cc1
inactive: outcome (HEK293) | outcome (HaCat [1]) | outcome (KB-3-1) | outcome (NIH3T3 [2]) | outcome (HACAT [3]; [7]) | outcome (HEK293T [4]) | Potency (MCC-13) | Potency (MCC-26) | Potency (MKL-1) | outcome (NIH3T3 [5]) | Potency (UISO) | Potency (WaGa)

Nc1ccc(S(=O)(=O)Nc2ccnn2-c2ccccc2)cc1
inactive: max response (HEK293) -2.4% and -5.26% | outcome (HaCat [1]) | max response (KB-3-1) -3.13% and 3.95% | max response (NIH3T3 [2]) 4.45% and 3.04% | outcome (HACAT [3]; at 17.4 µM (top of the series)) | outcome (HACAT [3]; at 44.8 µM (top of the series)) | Potency (MCC-13) | Potency (MCC-26) | Potency (MKL-1) | Potency (MKL-2) | Potency (UISO) | Potency (WaGa) | Potency (C33A) | Potency (CAOV3) | Potency (CASKI) | Potency (Es-2) | Potency (HeLa) | Potency (Hek293T [6]) | Potency (JEG-3)

O=C1CCc2cc(OCCCCc3nnnn3C3CCCCC3)ccc2N1
inactive: max response (HEK293) -7.13% | outcome (HaCat [1]) | max response (KB-3-1) -0.483% and -0.724% | outcome (NIH3T3 [2]) | outcome (HACAT [3]; [7]) | Potency (MCC-13) | Potency (MCC-26) | Potency (MKL-1) | Potency (MKL-2) | outcome (NIH3T3 [5]) | Potency (UISO) | Potency (WaGa) | Potency (C33A) | Potency (CAOV3) | Potency (CASKI) | Potency (Es-2) | Potency (HeLa) | Potency (Hek293T [6]) | Potency (JEG-3)

O=C(O)[C@@H](c1ccc(OCc2ccc3ccccc3n2)cc1)C1CCCC1
inactive: max response (HEK293) -13% | max response (HaCat [1]) -16.3% | max response (KB-3-1) -4.52% | max response (NIH3T3 [2]) -0.267% | Potency (MCC-13) | Potency (MCC-26) | Potency (MKL-1) | Potency (MKL-2) | Potency (UISO) | Potency (WaGa)

CC(C)OC(=O)C1=CN(C(=O)c2ccc(F)c(F)c2)CC(C)(C)c2c1[nH]c1ccccc21
inactive: max response (HEK293) -9.23% and -19.6% | max response (HaCat [1]) -4.65% | max response (KB-3-1) -6.75% and 0.0694% | max response (NIH3T3 [2]) 3.45% and -0.558% | Potency (MCC-13) | Potency (MKL-1) | Potency (MKL-2) | Potency (UISO) | Potency (WaGa) | Potency (C33A) | Potency (CAOV3) | Potency (CASKI) | Potency (Es-2) | Potency (HeLa) | Potency (Hek293T [6]) | Potency (JEG-3)

CC(=O)NC(C)c1ccc(Oc2ccc(OC(C)C)cc2)cc1 (stereo not drawn)
active: Potency (HEK293) 14.8 µM
inactive: max response (HaCat [1]) -3.76% | max response (KB-3-1) 7.61% | Potency (MCC-13) | Potency (MCC-26) | Potency (MKL-1)

NC(=O)C1CCCc2c1[nH]c1ccc(Cl)cc21 (stereo not drawn)
active: Potency (HEK293) 5.9 µM
inactive: max response (HaCat [1]) -10.7% | max response (KB-3-1) 2.38% | max response (NIH3T3 [2]) -12.4% | Potency (MCC-13) | Potency (MKL-1) | Potency (MKL-2) | Potency (UISO) | Potency (WaGa)

CC[C@H](Nc1ncnc2nc[nH]c12)c1nc2cccc(F)c2c(=O)n1-c1ccccc1
active: Potency (HEK293) 23.5 µM | Potency (HaCat [1]) 13.2 µM
inactive: outcome (KB-3-1) | max response (NIH3T3 [2]) -27.5% | Potency (MCC-13) | Potency (MCC-26) | Potency (MKL-1) | Potency (UISO) | activity change, negative = cytotoxicity (C33A) -4.71% [at 11.6 µM] | activity change, negative = cytotoxicity (CAOV3) -6.79% [at 11.6 µM] | activity change, negative = cytotoxicity (CASKI) -22.6% [at 11.6 µM] | activity change, negative = cytotoxicity (Es-2) -27.1% [at 11.6 µM] | activity change, negative = cytotoxicity (HeLa) -8.83% [at 11.6 µM] | activity change, negative = cytotoxicity (Hek293T [6]) -17.7% [at 11.6 µM] | activity change, negative = cytotoxicity (JEG-3) -10.7% [at 11.6 µM]

COc1ccccc1-c1cccc(-c2c(O)c3cc(C#N)c(Cl)cc3[nH]c2=O)c1
inactive: max response (KB-3-1) -25.1% | Potency (MCC-13) | Potency (MCC-26) | Potency (MKL-1) | Potency (MKL-2) | Potency (UISO) | Potency (WaGa)
active: Potency (HEK293) 3.4 µM | Potency (HaCat [1]) 19.1 µM | Potency (NIH3T3 [2]) 21.5 µM

CCCS(=O)(=O)Nc1ccc(F)c(C(=O)c2c[nH]c3ncc(-c4ccc(Cl)cc4)cc23)c1F
inactive: max response (HEK293) -5.51% | max response (HaCat [1]) -13.3% | max response (KB-3-1) 4.09% | Potency (MCC-13) | Potency (MKL-1) | Potency (MKL-2) | Potency (UISO) | Potency (WaGa) | Potency (C33A) | Potency (CAOV3) | Potency (CASKI) | Potency (HeLa) | Potency (Hek293T [6]) | Potency (JEG-3)

O=C(c1cc(Cc2n[nH]c(=O)c3ccccc23)ccc1F)N1CCN(C(=O)C2CC2)CC1
inactive: max response (HEK293) -77.6% | max response (HaCat [1]) -1.1% | max response (KB-3-1) -21.2% and -8.64% | max response (NIH3T3 [2]) -27.5% and -49.1% | Potency (MCC-13) | Potency (MCC-26) | Potency (MKL-1) | Potency (C33A) | Potency (CAOV3) | Potency (CASKI) | Potency (Es-2) | Potency (HeLa) | Potency (Hek293T [6]) | Potency (JEG-3)
active: Potency (UISO) 16.6 µM

CCOc1ccc(Cc2cc([C@@H]3O[C@H](CO)[C@@H](O)[C@H](O)[C@@H]3O)ccc2Cl)cc1
inactive: max response (HEK293) 1.73% | outcome (HaCat [1]) | max response (KB-3-1) 6.49% | max response (NIH3T3 [2]) 1.42% | outcome (HACAT [3]; [7]) | Potency (MCC-13) | Potency (MKL-2) | Potency (UISO)

Cc1cccc(-c2[nH]c(C(C)(C)C)nc2-c2ccc3nccnc3c2)n1
active: Potency (HEK293) 3.72 µM | Potency (KB-3-1) 14.8 µM | Potency (MKL-1) 2.64 µM | Potency (UISO) 2.96 µM | Potency (WaGa) 2.64 µM
inactive: outcome (HaCat [1]) | outcome (HACAT [3]; [7]) | Potency (MCC-13)

— PubChem BioAssay (NCATS)
